Results published in PubChem BioAssay (EPA / NIEHS).
Activity calls are given as the source filed them. Rule for the calls: active = hit-call score of the fitted dose curve at least 0.9, where 1 is the maximum; inactive = score below 0.9.

Legend:
Conditions in all cases: mRNA level, 48 h; actives raise or lower the signal
[1] = read-out: Intercellular Adhesion Molecule 1 (ICAM1), ICAM1 (gene 3383); test: LTEA_HepaRG_ICAM1: Life Technologies and Expression Analysis (LTEA) Assay for Intercellular Adhesion Molecule 1 (ICAM1) using HepaRG (AID 2283507)
Summary of the method: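 Readout is qRT-PCR mRNA level, normalized to three housekeeping genes and fitted bidirectionally against 0.5% DMSO vehicle. Human HepaRG cultures received compound for 48 h, top concentration 100 uM with half-log dilutions.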

[2] = read-out: Insulin-like growth factor-binding protein 1 (IGFBP1), IGFBP1 (gene 3484); test: LTEA_HepaRG_IGFBP1: Life Technologies and Expression Analysis (LTEA) Assay for Insulin-like growth factor-binding protein 1 (IGFBP1) using HepaRG (AID 2283508)
Summary of the method: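 Thawed HepaRG cells are plated for 48 h, switched to serum-free induction medium, then dosed in duplicate for another 48 h (100 uM top, half-log steps). Lysates in RLT go to qRT-PCR, and gain or loss of signal is fitted relative to vehicle.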

[3] = read-out: Interleukin 6 (IL6), IL6 (gene 3569); test: LTEA_HepaRG_IL6: Life Technologies and Expression Analysis (LTEA) Assay for Interleukin 6 (IL6) using HepaRG (AID 2283509)
Summary of the method: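 HepaRG, ~100,000 cells/well, 48 h pre-culture; serum-free induction medium; cmpd 8-pt half-log from 100 uM, 0.5% DMSO, duplicate, 48 h. Lysis in RLT, TaqMan qRT-PCR; gain or loss vs DMSO.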

[4] = read-out: Interleukin 6 Receptor (IL6R), IL6R (gene 3570); test: LTEA_HepaRG_IL6R: Life Technologies and Expression Analysis (LTEA) Assay for Interleukin 6 Receptor (IL6R) using HepaRG (AID 2283510)
Summary of the method: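 Differentiated HepaRG cells, plated 48 h, then exposed in duplicate for 48 h in serum-free induction medium to 8 half-log concentrations (top 100 uM, 0.5% DMSO). IL6R mRNA measured by TaqMan qRT-PCR, normalized to ACTB/GAPDH/POLR2A; bidirectional fit vs DMSO.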

[5] = read-out: Potassium channel subfamily K member 1 (KCNK1), KCNK1 (gene 3775); test: LTEA_HepaRG_KCNK1: Life Technologies and Expression Analysis (LTEA) Assay for Potassium channel subfamily K member 1 (KCNK1) using HepaRG (AID 2283511)
Summary of the method: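 Gain or loss of KCNK1 mRNA is the read-out, quantified by qRT-PCR against three housekeeping genes after 48 h chemical treatment of human HepaRG liver cells. Concentrations ran from 100 uM downward in half-log steps, vehicle 0.5% DMSO.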

[6] = read-out: Keratin 19 (KRT19), KRT19 (gene 3880); test: LTEA_HepaRG_KRT19: Life Technologies and Expression Analysis (LTEA) Assay for Keratin 19 (KRT19) using HepaRG (AID 2283512)
Summary of the method: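 KRT19 transcript levels, measured by Fluidigm qRT-PCR against three housekeeping genes, are fitted for gain or loss of signal relative to DMSO. Human HepaRG cells receive test chemicals (top 100 uM, half-log steps, 0.5% DMSO) for 48 hours.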

[7] = read-out: Lipase C (LIPC), LIPC (gene 3990); test: LTEA_HepaRG_LIPC: Life Technologies and Expression Analysis (LTEA) Assay for Lipase C (LIPC) using HepaRG (AID 2283514)
Summary of the method: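 Read-out is LIPC transcript level by TaqMan qRT-PCR, normalized to three housekeeping genes, after 48 h chemical treatment of human HepaRG liver cells. Curves span eight concentrations topping at 100 uM; activity in either direction scored relative to 0.5% DMSO.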

[8] = read-out: Lipoprotein lipase (LPL), LPL (gene 4023); test: LTEA_HepaRG_LPL: Life Technologies and Expression Analysis (LTEA) Assay for Lipoprotein lipase (LPL) using HepaRG (AID 2283515)
Summary of the method: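 Read-out is LPL transcript level by qRT-PCR, normalized to three housekeeping genes and fitted bidirectionally against the DMSO control. Human HepaRG cells received chemicals for 48 h at up to 100 uM.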

[9] = read-out: MicroRNA 122 (MIR122), gene 406906; test: LTEA_HepaRG_MIR122: Life Technologies and Expression Analysis (LTEA) Assay for MicroRNA 122 (MIR122) using HepaRG (AID 2283516); note: the transcript read is the microRNA miR-122
Summary of the method: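 Differentiated human HepaRG cells in serum-free induction medium exposed 48 h to 8 half-log concentrations from 100 uM in 0.5% DMSO, duplicate. MIR122 quantified by Fluidigm TaqMan qRT-PCR, normalised to ACTB, GAPDH, POLR2A; fold change fitted bidirectionally versus DMSO.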

[10] = read-out: matrix metalloproteinase-10 (MMP10), MMP10 (gene 4319); test: LTEA_HepaRG_MMP10: Life Technologies and Expression Analysis (LTEA) Assay for matrix metalloproteinase-10 (MMP10) using HepaRG (AID 2283517)
Summary of the method: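 Gain or loss of MMP10 mRNA is fitted relative to the 0.5% DMSO vehicle. The human hepatic line HepaRG receives a 48-hour serum-free exposure, in duplicate, with a maximum concentration of 100 uM.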

[11] = read-out: MYC, MYC (gene 4609); test: LTEA_HepaRG_MYC: Life Technologies and Expression Analysis (LTEA) Assay for MYC using HepaRG (AID 2283518)
Summary of the method: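 HepaRG, ~100,000 cells/well, collagen I; 48 h plating; serum-free induction medium; 48 h dosing, duplicate, 100 uM top, half-log, 0.5% DMSO; total RNA → qRT-PCR MYC; gain/loss fit vs DMSO.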

[12] = read-out: matrix metalloproteinase-3 (MMP3), MMP3 (gene 4314); test: LTEA_HepaRG_MMP3: Life Technologies and Expression Analysis (LTEA) Assay for matrix metalloproteinase-3 (MMP3) using HepaRG (AID 2283519)
Summary of the method: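 HepaRG, human; 48 h dosing, 8 conc. (max 100 uM, half-log), duplicate, 0.5% DMSO. Readout: MMP3 transcript by Fluidigm TaqMan qRT-PCR, ACTB/GAPDH/POLR2A-normalised. Gain or loss fitted vs DMSO.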

[13] = read-out: Paternally Expressed 10 (PEG10), PEG10 (gene 23089); test: LTEA_HepaRG_PEG10: Life Technologies and Expression Analysis (LTEA) Assay for Paternally Expressed 10 (PEG10) using HepaRG (AID 2283520)
Summary of the method: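 Differentiated HepaRG cells exposed 48 h in serum-free induction medium to eight half-log concentrations topping at 100 uM, 0.5% DMSO, in duplicate. PEG10 mRNA quantified by TaqMan qRT-PCR, normalized to ACTB, GAPDH and POLR2A; bidirectional fit versus DMSO.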

[14] = read-out: Protein phosphatase 2A (PPP2R4), PTPA (gene 5524); test: LTEA_HepaRG_PPP2R4: Life Technologies and Expression Analysis (LTEA) Assay for Protein phosphatase 2A (PPP2R4) using HepaRG (AID 2283522)
Summary of the method: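 Differentiated human HepaRG cells in serum-free induction medium were exposed 48 h to 8 concentrations (top 100 µM, half-log steps, duplicate) in 0.5% DMSO. PPP2R4 mRNA was measured by TaqMan qRT-PCR, normalised to ACTB, GAPDH and POLR2A, and fitted bidirectionally versus DMSO.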

[15] = read-out: Phosphatase and tensin (PTEN), PTEN (gene 5728); test: LTEA_HepaRG_PTEN: Life Technologies and Expression Analysis (LTEA) Assay for Phosphatase and tensin (PTEN) using HepaRG (AID 2283523)
Summary of the method: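 Read-out is PTEN transcript level by multiplexed TaqMan qRT-PCR after 48 h chemical treatment of human HepaRG cultures in serum-free induction medium. Concentrations spanned 100 uM downward in half-log steps, 0.5% DMSO throughout; activity fitted in both directions against vehicle.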

[16] = read-out: solute carrier (SLC22A1), SLC22A1 (gene 6580); test: LTEA_HepaRG_SLC22A1: Life Technologies and Expression Analysis (LTEA) Assay for solute carrier (SLC22A1) using HepaRG (AID 2283524)
Summary of the method: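 HepaRG (human liver line), 48 h dosing in serum-free induction medium; 8 conc., half-log down from 100 uM, 0.5% DMSO vehicle, duplicates. Endpoint: SLC22A1 mRNA, qRT-PCR, housekeeping-normalized; gain/loss fit vs DMSO.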

[17] = read-out: Pyruvate Dehydrogenase Kinase 4 (PDK4), PDK4 (gene 5166); test: LTEA_HepaRG_PDK4: Life Technologies and Expression Analysis (LTEA) Assay for Pyruvate Dehydrogenase Kinase 4 (PDK4) using HepaRG (AID 2283525)
Summary of the method: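 In this multiplexed human HepaRG expression assay, cells are treated 48 h with test chemicals across an eight-point range starting at 100 uM. PDK4 mRNA changes, normalized to ACTB/GAPDH/POLR2A, are fitted in both directions relative to vehicle.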

[18] = read-out: NAD(P)H dehydrogenase [quinone] 1 (NQO1), NQO1 (gene 1728); test: LTEA_HepaRG_NQO1: Life Technologies and Expression Analysis (LTEA) Assay for NAD(P)H dehydrogenase [quinone] 1 (NQO1) using HepaRG (AID 2283526)
Summary of the method: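 Differentiated human HepaRG cells in serum-free induction medium, dosed in duplicate for 48 h at 8 half-log concentrations up to 100 uM in 0.5% DMSO. NQO1 mRNA by qRT-PCR normalized to ACTB, GAPDH, POLR2A; bidirectional fit versus DMSO baseline.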

[19] = read-out: JUN Transcription Factor, JUN (gene 3725); test: LTEA_HepaRG_JUN: Life Technologies and Expression Analysis (LTEA) Assay for JUN Transcription Factor using HepaRG (AID 2283513)
Summary of the method: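 HepaRG cells, 48 h post-plating, exposed 48 h in serum-free induction medium to 8-point half-log series (top 100 uM, 0.5% DMSO), duplicate; mRNA by qRT-PCR (TaqMan, Fluidigm), normalized to ACTB/GAPDH/POLR2A; bidirectional fit vs DMSO.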

[20] = read-out: Nuclear factor NF-kappa-B p105 subunit (Homo sapiens) (UniProt P19838); test: LTEA_HepaRG_NFKB1: Life Technologies and Expression Analysis (LTEA) Assay for Nuclear Factor Kappa B Subunit 1 (NFKB1) using HepaRG (AID 2283521)
Summary of the method: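 Differentiated human HepaRG cells in serum-free induction medium with 0.5% DMSO were exposed for 48 h to eight half-log concentrations, top 100 uM, in duplicate. NFKB1 mRNA measured by Fluidigm TaqMan qRT-PCR, normalised to ACTB, GAPDH and POLR2A; bidirectional fit versus DMSO.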

Measured: outcome

Nuclear factor NF-kappa-B p105 subunit (Homo sapiens), sequence (P19838 whole entry, looked up): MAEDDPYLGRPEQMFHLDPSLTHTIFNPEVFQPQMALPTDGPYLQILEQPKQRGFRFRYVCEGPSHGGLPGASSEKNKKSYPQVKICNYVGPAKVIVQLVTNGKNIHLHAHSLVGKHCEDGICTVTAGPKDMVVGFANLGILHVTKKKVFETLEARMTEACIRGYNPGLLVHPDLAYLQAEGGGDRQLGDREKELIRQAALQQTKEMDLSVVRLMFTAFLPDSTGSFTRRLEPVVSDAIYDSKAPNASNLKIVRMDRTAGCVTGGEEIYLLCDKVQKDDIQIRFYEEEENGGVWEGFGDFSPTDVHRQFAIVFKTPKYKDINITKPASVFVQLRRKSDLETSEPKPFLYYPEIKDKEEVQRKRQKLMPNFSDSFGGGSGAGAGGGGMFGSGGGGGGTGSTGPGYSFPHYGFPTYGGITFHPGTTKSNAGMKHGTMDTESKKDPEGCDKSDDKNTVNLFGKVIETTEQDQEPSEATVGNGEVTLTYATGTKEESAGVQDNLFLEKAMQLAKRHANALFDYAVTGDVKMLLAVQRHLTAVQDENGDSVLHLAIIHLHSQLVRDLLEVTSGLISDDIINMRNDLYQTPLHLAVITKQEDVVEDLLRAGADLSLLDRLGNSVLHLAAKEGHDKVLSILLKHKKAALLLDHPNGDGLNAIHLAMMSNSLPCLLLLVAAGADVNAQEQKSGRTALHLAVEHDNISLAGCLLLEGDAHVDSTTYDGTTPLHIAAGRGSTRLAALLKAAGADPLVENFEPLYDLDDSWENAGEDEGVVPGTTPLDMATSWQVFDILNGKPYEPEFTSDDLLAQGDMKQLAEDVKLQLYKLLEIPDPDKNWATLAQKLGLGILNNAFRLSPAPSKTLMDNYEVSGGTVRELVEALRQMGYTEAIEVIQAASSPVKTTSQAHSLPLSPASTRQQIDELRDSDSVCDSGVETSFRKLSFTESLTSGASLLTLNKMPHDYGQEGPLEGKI

Cc1ccc([N+](=O)[O-])cc1N
not listed: [19] | [20]
inactive: all other assays above

Nc1ccc(C(=O)O)cc1
inactive: all assays above

C1CNCCN1
inactive: all assays above
